Inconclusive results are not listed. Some compounds were tested as several samples or in several runs, with calls that do not always agree. Activity calls are given as the source filed them. Rule for the calls, unless noted: active = hit-call score of the fitted dose curve at least 0.9, where 1 is the maximum; inconclusive = response in the unintended direction; inactive = score below 0.9.
What was measured:
[1] = TOX21_p53_BLA_p2_viability: Viability Assessment in the Tox21 HCT-116 p53 Agonism Beta-lactamase Assay, Phase 2 (AID 2283591);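 note: compound exposure lasted 16 h at 37 °C; actives lower the ATP signal meaning cytotoxicity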
Method in brief: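 Cytotoxicity readout: CellTiter-Glo ATP luminescence, 30 min at room temperature, after the beta-lactamase read. Cells were HCT116 exposed 16 h at 37C to compounds pin-transferred at 217-fold dilution from DMSO stocks.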

[2] = molecular target: Cellular tumor antigen p53 (Homo sapiens) (UniProt P04637); assay: TOX21_p53_BLA_p3_ratio: Tox21 HCT-116 p53 Agonism Beta-lactamase Assay, Ratio, Phase 3 (AID 2283596)
Method in brief: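 Cells were seeded at 4000/well, rested 5 h at 37C, then dosed with DMSO compound solutions (217-fold dilution) for 16 h. CCF4-AM substrate was loaded for 2 h at room temperature, and the 460/530 nm emission ratio was fitted for gain of signal versus DMSO.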

[3] = TOX21_p53_BLA_p4_viability: Viability Assessment in the Tox21 HCT-116 p53 Agonism Beta-lactamase Assay, Phase 4 (AID 2283597);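 note: hits lower the luminescence signal meaning cytotoxicity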
Method in brief: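 In this multiplexed secondary endpoint, HCT116 cells (4000 per well, compound at 5 h, 16 h treatment) received CellTiter-Glo after the beta-lactamase read. Luminescence after 30 min RT reflects ATP, and falling signal marks cytotoxicity.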

[4] = molecular target: Cellular tumor antigen p53 (Homo sapiens) (UniProt P04637); assay: TOX21_p53_BLA_p5_ratio: Tox21 HCT-116 p53 Agonism Beta-lactamase Assay, Ratio, Phase 5 (AID 2283599)
Method in brief: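 Beta-lactamase reporter ratio (blue 460 nm over green 530 nm, 405 nm excitation) after 2 h CCF4-AM loading, in HCT-116 cells exposed 16 h at 37 C to compounds pinned at 217-fold dilution. Increases relative to DMSO baseline scored.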

[5] = TOX21_p53_BLA_p5_viability: Viability Assessment in the Tox21 HCT-116 p53 Agonism Beta-lactamase Assay, Phase 5 (AID 2283600)
Method in brief: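 Here cell health was gauged by ATP levels in wells holding 4000 cells, each treated 16 h with DMSO-delivered compounds at 217-fold dilution; reduced luminescence marked toxicity.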

[6] = molecular target: Cellular tumor antigen p53 (Homo sapiens) (UniProt P04637); assay: TOX21_p53_BLA_p4_ratio: Tox21 HCT-116 p53 Agonism Beta-lactamase Assay, Ratio, Phase 4 (AID 2283601)
Method in brief: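 Signal is the blue/green (460nm/530nm) ratio of cleaved versus uncleaved CCF4-AM substrate, read after 2 h substrate loading. Cells were HCT116 carrying the p53-responsive beta-lactamase reporter, dosed 16 h at 37C, 5% CO2; CellTiter-Glo measured in parallel.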

[7] = molecular target: Thyroid hormone receptor alpha (Rattus norvegicus) + Thyroid hormone receptor beta (Rattus norvegicus) (UniProt P18113+P63059); assay: TOX21_TR_LUC_GH3_Antagonist_Followup: Tox21 GH3 Thyroid Hormone Receptor Antagonism Luciferase Follow-Up Assay (AID 2283942)
Method in brief: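 Loss of T3-driven (1.0 nM final) reporter activity in GH3 cells was read by ONE-Glo luminescence after 24 h incubation at 37C; 15-point compound series spanned 92 uM to 5nM final, 1,500 cells/well.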

[8] = molecular target: THRA (gene 7067) (UniProt P10827); assay: TOX21_TRA_COA_Antagonist_Followup_ratio: Tox21 Thyroid Hormone Receptor alpha Antagonism through Coactivator Recruitment Follow-Up Assay, Ratio (AID 2283953)
Method in brief: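 GST-TRα LBD 2.5 nM, BSA 0.10%, + cpd; then FITC-SRC-2 peptide 200 nM + Tb-anti-GST Ab 2 nM. TR-FRET ratio 520/495 nm. Norm: DMSO = 0%, T3 = 100%.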

[9] = molecular target: THRB (gene 7068) (UniProt P10828); assay: TOX21_TRB_BLA_Antagonist_Followup_ratio: Tox21 Thyroid Hormone Receptor beta Antagonism Beta-lactamase (BLA) Follow-Up Assay, Ratio (AID 2283958)
Method in brief: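 Cells were plated and allowed to attach for 5 h, then dosed with compounds in DMSO at 11 concentrations for 18 h at 37C. Beta-lactamase reporter activity was measured via CCF4-AM FRET as the 460:530 nm ratio.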

[10] = TOX21_TRB_BLA_Antagonist_Followup_viability: Viability Assessment in the Tox21 Thyroid Hormone Receptor beta Antagonism Beta-lactamase (BLA) Follow-Up Assay (AID 2283961)
Method in brief: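 In the same wells as the reporter read, cell health was gauged by CellTiter-Glo ATP luminescence, with signal loss indicating reduced viability. Cells had been exposed to test compounds for 18 h.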

[11] = molecular target: THRB (gene 7068) (UniProt P10828); assay: TOX21_TRB_COA_Antagonist_Followup_ratio: Tox21 Thyroid Hormone Receptor beta Antagonism through Coactivator Recruitment Follow-Up Assay, Ratio (AID 2283967)
Method in brief: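 Coactivator recruitment to the GST-tagged TRb ligand-binding domain (5.0 nM) was read as the 520/495 nm TR-FRET ratio, using 200 nM fluorescein SRC-2 peptide and 2 nM terbium anti-GST. Scaled between DMSO and T3 wells; loss of signal fitted.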

[12] = molecular target: Retinoic acid receptor RXR-alpha (Homo sapiens) (UniProt P19793); assay: TOX21_TR_RXR_BLA_Antagonist_Followup_ratio: Tox21 Thyroid Hormone Receptor beta Retinoid X Receptor alpha (RXRa) Antagonism Beta-lactamase (BLA) Follow-Up Assay, Ratio (AID 2283972)
Method in brief: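 Compounds were tested in triplicate at 11 concentrations on RXRa-bla HEK293T cells for 16 h. Substrate cleavage ratio, normalized to DMSO, gave the endpoint.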

[13] = CCTE_Harrill_HTTr_Viability_MCF7: CCTE's 6-hour Cell Viability Assessment for the High-Throughput Transcriptomics (HTTr) Platform, in MCF-7 cells cultured in DMEM + 10% fetal bovine serum, Harrill Lab (AID 2284010; active = hit-call score of the fitted dose curve at least 0.9, where 1 is the maximum; inactive = score below 0.9)
Method in brief: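 Read-out is propidium iodide gain of signal by high-content imaging, reflecting membrane integrity loss. Measurements are taken 6 h after dosing, eight concentrations per chemical, with DMSO serving as baseline for bidirectional curve fitting.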

[14] = CCTE_Harrill_HTTr_Apoptosis_MCF7: CCTE's 6-hour Apoptosis Assessment for the High-Throughput Transcriptomics (HTTr) Platform, in MCF-7 cells cultured in DMEM + 10% fetal bovine serum, Harrill Lab (AID 2284011; active = hit-call score of the fitted dose curve at least 0.9, where 1 is the maximum; inactive = score below 0.9)
Method in brief: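 Apoptosis in MCF-7 cells grown in DMEM with 10% fetal bovine serum was scored after a six hour exposure by high content imaging of caspase-3/7 activation (CellEvent Caspase 3/7 Green), with DMSO serving as negative control and baseline.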

[15] = CCTE_Harrill_HTTr_CellCount_MCF7: CCTE's Cell Proliferation Assessment for the High-Throughput Transcriptomics (HTTr) Platform, Harrill Lab (AID 2284012);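 note: cells exposed to compound for six hours; intended direction is loss of nuclei count meaning fewer cells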
Method in brief: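 Cell count served as viability reporter: loss of Hoechst-stained nuclei, counted by high content imaging, marks decreased growth or survival. Exposure was 6 h in MCF-7 cells across eight concentrations, with DMSO as baseline.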

Measured: AC50

Chain of Cellular tumor antigen p53 (Homo sapiens) (P04637 whole entry, looked up): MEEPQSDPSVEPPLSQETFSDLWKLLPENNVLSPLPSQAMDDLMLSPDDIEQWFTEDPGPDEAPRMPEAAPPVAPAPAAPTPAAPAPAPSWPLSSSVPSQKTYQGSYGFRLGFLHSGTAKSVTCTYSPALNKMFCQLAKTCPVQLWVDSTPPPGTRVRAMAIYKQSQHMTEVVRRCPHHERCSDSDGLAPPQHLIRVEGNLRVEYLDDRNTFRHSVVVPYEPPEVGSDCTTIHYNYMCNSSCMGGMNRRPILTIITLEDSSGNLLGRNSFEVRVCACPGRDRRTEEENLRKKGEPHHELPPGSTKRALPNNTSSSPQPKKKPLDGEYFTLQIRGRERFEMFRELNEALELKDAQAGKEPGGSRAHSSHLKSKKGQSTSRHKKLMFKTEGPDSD
Chain of THRB (gene 7068) (P10828 whole entry, looked up, the tested form may be a part): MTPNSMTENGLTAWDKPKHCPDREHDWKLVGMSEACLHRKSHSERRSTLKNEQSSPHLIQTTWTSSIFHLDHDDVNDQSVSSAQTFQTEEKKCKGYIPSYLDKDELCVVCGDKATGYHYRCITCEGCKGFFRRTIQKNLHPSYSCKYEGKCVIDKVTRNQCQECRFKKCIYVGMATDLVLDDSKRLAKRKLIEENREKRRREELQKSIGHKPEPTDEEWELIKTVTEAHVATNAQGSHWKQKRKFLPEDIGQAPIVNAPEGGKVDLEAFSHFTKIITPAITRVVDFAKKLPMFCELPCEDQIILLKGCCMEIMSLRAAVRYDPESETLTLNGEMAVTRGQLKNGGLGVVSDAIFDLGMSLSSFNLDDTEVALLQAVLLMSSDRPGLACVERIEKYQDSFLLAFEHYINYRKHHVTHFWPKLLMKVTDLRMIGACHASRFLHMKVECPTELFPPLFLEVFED
Chain of THRA (gene 7067) (P10827 whole entry, looked up, the tested form may be a part): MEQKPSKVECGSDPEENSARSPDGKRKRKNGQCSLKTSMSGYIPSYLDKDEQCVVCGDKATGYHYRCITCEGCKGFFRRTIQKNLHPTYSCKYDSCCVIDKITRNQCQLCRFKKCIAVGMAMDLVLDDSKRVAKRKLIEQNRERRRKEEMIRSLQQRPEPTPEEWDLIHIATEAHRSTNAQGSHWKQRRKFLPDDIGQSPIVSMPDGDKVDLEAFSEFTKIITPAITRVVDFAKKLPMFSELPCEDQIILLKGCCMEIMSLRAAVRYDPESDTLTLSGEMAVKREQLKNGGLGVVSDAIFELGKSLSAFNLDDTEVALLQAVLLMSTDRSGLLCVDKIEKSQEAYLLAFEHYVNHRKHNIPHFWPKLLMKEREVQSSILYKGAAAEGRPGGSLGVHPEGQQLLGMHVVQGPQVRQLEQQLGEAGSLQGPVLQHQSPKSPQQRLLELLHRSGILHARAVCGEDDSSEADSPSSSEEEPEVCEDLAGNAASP
Chain of Retinoic acid receptor RXR-alpha (Homo sapiens) (P19793 whole entry, looked up): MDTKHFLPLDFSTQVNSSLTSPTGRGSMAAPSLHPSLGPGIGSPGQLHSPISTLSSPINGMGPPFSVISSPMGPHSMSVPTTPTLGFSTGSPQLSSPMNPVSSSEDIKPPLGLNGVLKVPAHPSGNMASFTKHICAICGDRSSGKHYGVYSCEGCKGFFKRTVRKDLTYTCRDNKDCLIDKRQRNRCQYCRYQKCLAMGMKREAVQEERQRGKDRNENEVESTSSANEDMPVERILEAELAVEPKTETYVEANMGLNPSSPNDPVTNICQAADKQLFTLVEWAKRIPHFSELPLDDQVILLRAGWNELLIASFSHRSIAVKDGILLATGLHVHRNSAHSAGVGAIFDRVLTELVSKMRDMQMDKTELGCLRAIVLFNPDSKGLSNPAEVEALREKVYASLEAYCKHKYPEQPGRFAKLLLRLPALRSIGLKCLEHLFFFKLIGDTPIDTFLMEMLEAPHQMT

C[N+](C)(C)CC[N+]1(C)Cc2c(Cl)c(Cl)c(Cl)c(Cl)c2C1
inactive: [1] | [2] | [3] | [4] | [5] | [6]

Cc1nc2n(c(=O)c1CCN1CCC(c3noc4cc(F)ccc34)CC1)CCC[C@H]2O
inactive: [1] | [2] | [3] | [4] | [5] | [6]

CC[C@@]1(O)C[C@@H]2CN(CCc3c([nH]c4ccccc34)[C@@](C(=O)OC)(c3cc4c(cc3OC)N(C)[C@H]3[C@@](O)(C(=O)OC)[C@H](OC(C)=O)[C@]5(CC)C=CCN6CC[C@]43[C@@H]65)C2)C1
inactive: [1] | [2] | [3] | [4] | [5] | [8] | [10] | [11] | [12]
active: [4] 17.3 nM | [7] 17500 nM | [9] 73.4 nM

CCC=CC#N
inactive: [1] | [2] | [3] | [4] | [5] | [6]

CS(=O)(=O)OCCCNCCCOS(C)(=O)=O
inactive: [1] | [2] | [3] | [4] | [5] | [6]

Cc1ccc2c(c1)c1c3n2CCNC3CCC1 (stereo not drawn)
inactive: [1] | [2] | [3] | [4]

NC(=O)NC(=O)Cc1ccccc1
inactive: [1] | [2] | [3] | [4]

Cc1ccc(=O)n(-c2ccccc2)c1
inactive: [1] | [2] | [3] | [4] | [6]

CC[C@H](CC[C@@H](C)[C@H]1CC[C@H]2[C@@H]3CC=C4C[C@@H](O)CC[C@]4(C)[C@H]3CC[C@]12C)C(C)C
not listed: [7] | [8] | [9] | [10] | [11] | [12]
inactive: all other assays above

SCCCCCCCCS
inactive: [1] | [2] | [3] | [4]

CN(C)CC/C=C1/c2ccccc2COc2ccc(CC(=O)O)cc21
inactive: [1] | [2] | [3] | [4] | [5] | [6]

CCCCN1C=CN(C)C1
inactive: [1] | [2] | [3] | [4] | [5]

BrCCCCCBr
inactive: [1] | [2] | [3] | [4] | [5] | [6]

BrC/C=C/CBr
inactive: [1] | [2] | [3] | [4] | [5]

CC12CC3CC(C)(C1)CC(N)(C3)C2
inactive: [1] | [2] | [3] | [4] | [6]

CC(=O)O[C@H]1C[C@@]2(C)[C@@H](C[C@@H](O)[C@H]3[C@@]4(C)CC[C@@H](O)[C@@H](C)[C@@H]4CC[C@@]32C)/C1=C(\CCC=C(C)C)C(=O)O
inactive: [1] | [2] | [3] | [4] | [5]

CC(C)(C)C(=O)CC(=O)C(C)(C)C
inactive: [1] | [2] | [3] | [4]

Cn1c(=O)c2c(ncn2CC(O)CO)n(C)c1=O (stereo not drawn)
inactive: [1] | [2] | [3] | [4] | [6]

O=c1[nH]c2ccc(Cl)cc2o1
inactive: [1] | [2] | [3] | [4] | [5] | [6]

ClC/C=C/CCl
inactive: [1] | [2] | [3] | [4] | [5]

C1COC1
inactive: [1] | [2] | [3] | [4] | [5]

Cc1ncc(CO)c(C=O)c1O
inactive: [1] | [2] | [3] | [4] | [5] | [6]

CC(=O)c1ccc2c(c1)N(CCCN(C)C)c1ccccc1S2
inactive: [1] | [2] | [3] | [4]

O=[N+]([O-])c1ccccc1CCO
inactive: [1] | [2] | [3] | [4] | [5]

Nc1nc(/C(=C/CC(=O)O)C(=O)N[C@@H]2C(=O)N3C(C(=O)O)=CCS[C@H]23)cs1
inactive: [1] | [2] | [3] | [4]
